# Data: the supplement of paper PMC8183993
# Where “and” joins values, the source holds several entries; their conditions need not be identical. Equal values may be shown once. Where a name gives a salt, the structure may show the parent alone. ± gives the standard deviation of the averaged measurements. In all, about 3,100 compounds were measured (“mean cytoplasmic OPP incorporation (global translation) relative to DMSO”: median about 100, lowest 2% from about 56 on). Only a selection was taken, and the lowest values are over-represented in it overall.
# System: U2OS
# Assay: mean cytoplasmic OPP incorporation (global translation) relative to DMSO (% of DMSO); higher = more protein synthesis
# Details: 10 µM; 24 h
# Method: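 Primary image-based screen in U2OS cells: compounds at 10 uM for 24 h, then a 1 h o-propargyl-puromycin (OPP) pulse, click labelling, and high-throughput microscopy. Mean cytoplasmic OPP intensity and nuclei count were normalised to DMSO wells within each plate (DMSO = 100) and averaged over triplicate plates.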
row,SMILES,mean cytoplasmic OPP incorporation
1,COc1cc(N2CCC(N)CC2)ccc1Nc1ncc(Cl)c(-c2c[nH]c3ccccc23)n1,36.5
2,CCOc1cc(N2CCC(O)CC2)ccc1Nc1ncc2c(n1)N(C)c1ccccc1C(=O)N2C,110
3,CNC(=O)c1ccccc1Nc1nc(Nc2ccc(N3CCOCC3)cc2OC)ncc1Cl,90.7 ± 4.2
4,c1ccc2c(Cc3c[nH]c4ccccc34)c[nH]c2c1 [Diindolylmethane],93.7
5,OCc1c[nH]c2ccccc12 [Indole-3-carbinol],113
6,"O=C(/C=C/c1ccc(CN(CCO)CCc2c[nH]c3ccccc23)cc1)NO [LAQ824 (NVP-LAQ824, Dacinostat)]",47.7
7,CC(C)C[C@H](NC(=O)N[C@H](C(=O)N[C@@H](CCC(N)=O)C(=O)N[C@@H](C)C=O)[C@@H]1CCNC(=N)N1)C(=O)O [Elastatinal],98.9
8,COc1cc(OC)c(C(=O)CCCCN2CCC3(CC2)NC(=O)NC3=O)cc1NS(=O)(=O)c1ccc(C(F)(F)F)cc1,129
9,CC1(C)C(=O)NC2=C1C(=O)C(=O)c1ccccc12,59.6 and 42.6
10,CC1=CC(=O)c2ccccc2C1=O [Menadione],95.2
11,CC1(C)CCC2=C(O1)c1ccccc1C(=O)C2=O,110
12,c1cc2c(cc1C1CCCCC1)c1c3n2CCNC3CCC1 (centres undefined) [Tetrindole mesylate],129
13,C=C(C)[C@@H](CC=C(C)C)C[C@@]12C[C@@H](CC=C(C)C)C(C)(C)[C@@](CC=C(C)C)(C(=O)C(C(=O)c3ccc(O)c(O)c3)=C1O)C2=O [Garcinol],100
14,C[C@@H](NCc1cc(Br)cc2[nH]c(=O)c(=O)[nH]c12)P(=O)(O)O,96.4
15,Cc1ccc(NC(=O)c2ccc(CN3CC[C@H](N(C)C)C3)c(C(F)(F)F)c2)cc1Nc1nccc(-c2cncnc2)n1 [Bafetinib (INNO-406)],118
16,Cc1ccc(C(=O)Nc2ccc(CN3CCN(C)CC3)c(C(F)(F)F)c2)cc1C#Cc1cnc2cccnn12,32.7
17,Cc1ccc(C(=O)Nc2cccc(C(F)(F)F)c2)cc1Nc1nc(-c2cccnc2)nc2c1cnn2C,145
18,Cc1ccc(C(=O)Nc2ccc(CN3CCN(C)CC3)c(C(F)(F)F)c2)cc1C#Cc1cnc2[nH]ncc2c1 [GZD824 Dimesylate],37.4
19,O=C(Cc1ccccc1)Nc1cccc(C(=O)Nc2ccccc2C(=O)O)c1,106
20,"S=c1ccss1 [1,2-Dithiole-3-thione]",115
21,CC[C@H](C)[C@H](N)C(=O)N1CCSC1 [P32/98 hemifumarate salt],107

row,SMILES,mean cytoplasmic OPP incorporation
1,C=CC(=O)c1ccc2ccccc2c1,100
2,NC(=O)c1ccncc1 [Isonicotinamide],109
3,O=C(/C=C/c1ccc2ccccc2n1)c1ccncc1,26.3
4,COc1cc2c(NC3CCN(C)CC3)nc(N3CCCN(C)CC3)nc2cc1OCCCN(C)C,112
5,CCn1nnc2c(N3CCOCC3)nc(-c3ccc(NC(=O)Nc4ccc(C(=O)N5CCN(C)CC5)cc4)cc3)nc21,67.6
6,NC(=O)Nc1sc(-c2ccc(F)cc2)cc1C(N)=O,76.5 ± 9.7
7,Cc1c(C(=O)NC2CCCCC2)sc2nc3ccc(N)cc3n12,106
8,NC(=O)Nc1cc(-c2cccc(F)c2)sc1C(=O)N[C@H]1CCCNC1,25.1
9,C[C@H]1O[C@@H](O[C@H]2[C@@H](O)C[C@H](O[C@H]3[C@@H](O)C[C@H](O[C@H]4CC[C@@]5(C)[C@H](CC[C@@H]6[C@@H]5C[C@@H](O)[C@]5(C)[C@@H](C7=CC(=O)OC7)CC[C@]65O)C4)O[C@@H]3C)O[C@@H]2C)C[C@H](O)[C@@H]1O [Digoxin],19
10,Oc1ccc(-c2nc3cc(O)cc(Br)c3o2)cc1,89.5
11,O=C[C@@H]1CCCN1C(=O)[C@@H]1CCCN1C(=O)OCc1ccccc1 [Z-Prolyl-prolinal],98
12,N#C/C(=C\c1ccc(O)c(O)c1)C(=O)NCCCCc1ccccc1,87.8
13,CCCCC[C@H](O)CC(=O)CCc1ccc(O)c(OC)c1 [Gingerol],102
14,NC(C(=O)O)c1cc(O)cc(O)c1 (racemic),107
15,"N[C@@H](Cc1cc(I)c(O)c(I)c1)C(=O)O [3,5-Diiodo-L-tyrosine]",100
16,CS(=O)(=O)Nc1ccc([N+](=O)[O-])cc1Oc1ccccc1 [Nimesulide],97.3 ± 5.5
17,O=C1Nc2ccc([N+](=O)[O-])cc2C1=O [5-Nitroisatin],104
18,O=[N+]([O-])c1ccc2c(c1)S(=O)(=O)C=C2 [Stattic],48.5
19,O=C(O)c1ccc(-c2ccc3cc(O)c(C45CC6CC(CC(C6)C4)C5)cc3c2)cc1,98.8
20,Cc1ccc(C(=O)c2cc(/C=C/C(=O)NO)n(C)c2)cc1,99.3
21,C1CCC(C(CC2CCCCN2)C2CCCCC2)CC1 (centres undefined) [Perhexiline maleate],53

row,SMILES,mean cytoplasmic OPP incorporation
1,CNC(C)C1CCC(N)C(OC2C(N)CC(N)C(OC3OCC(C)(O)C(NC)C3O)C2O)O1 (centres undefined) [Gentamycin sulfate (Gentacycol)],107
2,NCC1CCN(c2nccc(-c3ccc4ccccc4c3)n2)CC1,88.3
3,C[C@H]1CC[C@@]2(OC1)O[C@H]1C[C@H]3[C@@H]4CC[C@@H]5C[C@@H](O[C@@H]6O[C@H](CO)[C@H](O)[C@H](O)[C@H]6O[C@@H]6O[C@H](CO)[C@@H](O)[C@H](O)[C@H]6O)CC[C@]5(C)[C@H]4CC[C@]3(C)[C@H]1[C@@H]2C [Timosaponin A-III],111
4,CNC(=O)c1nn(C)c2c1C(C)(C)Cc1cnc(Nc3ccc(N4CCN(C)CC4)cc3)nc1-2,89.3 and 44.9
5,C=CC(=O)Nc1cccc(Sc2nc(Nc3ccc(N4CCN(C)CC4)cc3)ncc2Cl)c1,57.4
6,C=CC(=O)Nc1cccc(Oc2nc(Nc3ccc(N4CCN(C)CC4)cc3)ncc2Cl)c1,64.9
7,O=C(NC[C@H](O)CN1CCc2ccccc2C1)c1ccnc(NC2CCC2)c1,107
8,NCCCCCCCCCCNS(=O)(=O)c1cccc2c(Cl)cccc12 [A-7 hydrochloride],115
9,CC(C)c1ccc(Cn2ccc3c4c(N)nc(NC5CC5)nc4ccc32)cc1,40.1
10,O=C(NCCN1CCCCC1)c1ccc(I)cc1 [N-[2-(Piperidinylamino)ethyl]-4-iodobenzamide],100
11,C[C@H](Cn1cnc2c(N)ncnc21)OCP(=O)(O)O [Tenofovir (Viread)],99.5
12,CC(C)(C)n1nc(-c2cccc3ccccc23)c2c(N)ncnc21 [1-Naphthyl PP1],93
13,Cc1ccccc1-n1c(Cn2nc(-c3cccc(O)c3)c3c(N)ncnc32)nc2cccc(C)c2c1=O,102
14,CC(C)n1nc(-c2cc3cc(O)ccc3[nH]2)c2c(N)ncnc21 [Torkinib (PP242)],52.5
15,CC(C)n1nc(-c2ccc3oc(N)nc3c2)c2c(N)ncnc21,53.5 ± 16
16,CCO/C(O)=C1\C(C)=NC(c2ccccc2)=C(C(=O)OCc2ccc([N+](=O)[O-])cc2)C1C#Cc1ccccc1 (centres undefined),108
17,CC1=C(/C=C/C(C)=C\C=C\C(C)=C\C(=O)O)C(C)(C)CCC1 [9-cis Retinoic acid],96.4
18,"Nc1ccc(CC(CC(=O)O)C(=O)O)cc1 [4-Amino-D, L-benzylsuccinic acid]",104
19,CC(C)[C@@H](O)CC[C@@H](C)[C@H]1CC[C@H]2[C@@H]3CC=C4C[C@@H](O)CC[C@]4(C)[C@H]3CC[C@]12C [24(S)-Hydroxycholesterol],104
20,Cc1ccc2nc(NCCN)c3ncc(C)n3c2c1,56.1
21,Cc1ccnc(NS(=O)(=O)c2ccc(NC(=O)Nc3ccc(S(=O)(=O)Nc4nccc(C)n4)cc3)cc2)n1,96.2

row,SMILES,mean cytoplasmic OPP incorporation
1,Cc1nc(N)sc1-c1ccnc(Nc2ccc(N3CCOCC3)cc2)n1,93.4
2,Cc1ncc(-c2ccnc(Nc3ccc(S(C)(=O)=O)cc3)n2)n1C(C)C,55.9
3,"C[C@]12CC[C@@H](O)C[C@@H]1CC[C@@H]1[C@@H]2CC[C@]2(C)C=CC[C@@H]12 [3a, 5a-Androstenol]",97.3
4,Cn1cc(C2=C(c3ccc(Cl)cc3Cl)C(=O)NC2=O)c2ccccc21,104 and 106
5,Cn1cc(C2=C(c3cn(CCCSC(=N)N)c4ccccc34)C(=O)NC2=O)c2ccccc21 [Ro 31-8220 Mesylate],30.3
6,Cn1cc(C2=C(c3cn(CCCSC(=N)N)c4ccccc34)C(=O)NC2=O)c2ccccc21 [Ro 31-8220 mesylate],62.4
7,CN(C)CCCn1cc(C2=C(c3c[nH]c4ccccc34)C(=O)NC2=O)c2ccccc21,90.7 and 79.3
8,CC(=O)C1=C(O)C=C2Oc3c(C(C)=O)c(O)c(C)c(O)c3[C@]2(C)C1=O [Usnic acid],101
9,CC(=Nc1ccccc1N)c1c(C)cc(=O)n(O)c1O,95.7
10,COc1cccc(-c2cc(NCc3ccc4c(c3)OCO4)nc(N)n2)c1,92.3
11,CNCCN1CCC(OCc2ccccc2)CC1,111
12,O=C(CCCCCCC(=O)Nc1ccccc1)NO [Vorinostat],41.9
13,O=C(CCCCCCC(=O)Nc1cccnc1)NO [Pyroxamide],65.9
14,Nc1ccccc1NC(=O)CCCCCCC(=O)Nc1ccccc1,92.9
15,CSCCC(C=O)NC(=O)C(CC(C)C)NC(=O)[C@H](CC(C)C)NC(C)=O (some centres undefined) [Calpain Inhibitor II (ALLM)],109
16,COC1CCC(C(=O)c2ccc3nc4c(cc3c2)CCCO4)CC1 (centres undefined),98.8
17,Nc1ncnc2c1c(-c1cnc3[nH]ccc3c1)nn2C1CCCC1,44.2
18,C=CC(=O)N1CCC[C@@H](n2nc(-c3ccc(Oc4ccccc4)cc3)c3c(N)ncnc32)C1,105 ± 2.3
19,N#CC[C@H](C1CCCC1)n1cc(-c2ncnc3[nH]ccc23)cn1,83.53 ± 0.64
20,COc1cccc(/C=N/N=C/c2cccc(OC)c2)c1,99.7
21,CC1=C(/C=C/C(C)=C/C=C/C(C)=C\CO)C(C)(C)CCC1 [13-cis-Retinol],90.9
